The record followed here is PubChem BioAssay (EPA / NIEHS).

Where “and” joins values, the source holds several entries; their conditions need not be identical. Equal values may be shown once. Results filed as inconclusive are left out. A structure can be active in one record and inactive in another. Calls of active or inactive are those of the source. How the source made its calls, unless noted: active means hit-call score of the fitted dose curve at least 0.9, where 1 is the maximum; inconclusive means response in the unintended direction; inactive means score below 0.9.

A short description of assay [1]: ATG_GAL4_TRANS: Attagene TRANS-FACTORIAL HepG2 Assay for GAL4 (Internal Marker) (AID 2282976). The following applies: HepG2 Attagene TRANS GAL4 internal marker reporter. In a few lines:
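In transfected human HepG2 liver cells dosed 24 h, GAL4 reporter mRNA serves as a baseline marker. Detection by RT-PCR with fluorescent capillary electrophoresis, activity fitted upward relative to DMSO.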

Assay [2] addresses Oxysterols receptor LXR-alpha (Homo sapiens) (UniProt Q13133). Nature of the assay: ATG_LXRa_TRANS: Attagene TRANS-FACTORIAL HepG2 Assay for human Liver X Receptor alpha (LXRa) (AID 2282980). The following applies: HepG2 Attagene TRANS reporter, LXRa transactivation. Put shortly: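 Chemical-induced reporter mRNA measured by RT-PCR with fluorescent labelling and capillary electrophoresis after 24 h dosing of transiently transfected HepG2 cells expressing exogenous NR-Gal4 chimeras; increases scored against DMSO baseline.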

A short description of assay [3]: ATG_M_06_TRANS: Attagene TRANS-FACTORIAL HepG2 Assay for M06 Transcription Factor (Internal Marker) (AID 2282983).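 Further: reporter transcript level by RT-PCR then capillary electrophoresis fluorescence.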 The following applies: HepG2 Attagene TRANS M06 internal marker reporter. Put shortly:
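Background-control reporter readout: after 24 h chemical exposure of transiently transfected HepG2 (GAL4-UAS reporter units), mRNA quantified by RT-PCR with fluorescent labeling and capillary electrophoresis. Gain-of-signal fitting against DMSO baseline.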

A short description of assay [4]: ATG_M_32_TRANS: Attagene TRANS-FACTORIAL HepG2 Assay for M32 Transcription Factor (Internal Marker) (AID 2282984).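 Further: transcript level of a background control reporter unit measured by RT-PCR and capillary electrophoresis.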 The following applies: HepG2 Attagene TRANS M32 internal marker reporter. In a few lines:
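Fluorescence-detected mRNA induction, HepG2 liver cells, 24 h after dosing. Multiple GAL4-UAS reporter units introduced by transient transfection; background-control endpoint analysed for gain of signal against DMSO.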

In assay [5] the target is Transcriptional activator Myb (Homo sapiens) (UniProt P10242). Nature of the assay: ATG_Myb_CIS: Attagene CIS-FACTORIAL HepG2 Assay for human Myeloblastosis (Myb) Proto-Oncogene Transcription Factor (AID 2282986; active means hit-call score of the fitted dose curve at least 0.9, where 1 is the maximum; inactive means score below 0.9). The following applies: HepG2 Attagene CIS-FACTORIAL Myb reporter transcription; actives raise or lower the signal. Put shortly:
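HepG2, transient MRTU transfection (cis-element promoters, endogenous TF activity), 24 h compound exposure. Readout: reporter mRNA via RT-PCR, 6-FAM labeling, HpaI digest, capillary electrophoresis. Gain/loss fit vs DMSO.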

The target in assay [6] is Nuclear respiratory factor 1 (Homo sapiens) (UniProt Q16656). The experiment in a line: ATG_NRF1_CIS: Attagene CIS-FACTORIAL HepG2 Assay for human Nuclear Respiratory Factor 1 (NRF1) Orphan Gene (AID 2282987; active means hit-call score of the fitted dose curve at least 0.9, where 1 is the maximum; inactive means score below 0.9). The following applies: HepG2 NRF1 cis-element reporter, Attagene multiplex; actives raise or lower the signal. In a few lines:
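Endogenous NRF1-driven reporter transcription measured in transiently transfected human HepG2 liver cells. Readout: reporter mRNA by RT-PCR and capillary electrophoresis with fluorescence detection, 24 h post-dosing. Gain or loss of signal fitted relative to DMSO baseline.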

Assay [7] has as its target Oxysterols receptor LXR-beta (Homo sapiens) (UniProt P55055). Nature of the assay: ATG_LXRb_TRANS: Attagene TRANS-FACTORIAL HepG2 Assay for human Liver X Receptor beta (LXRb) (AID 2282981). The following applies: HepG2 Attagene TRANS GAL4-LXRb reporter, mRNA. In a few lines:
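Liver-derived HepG2 cells transfected with Gal4-responsive reporters were dosed for 24 h. Activation was scored as rise in reporter mRNA, by RT-PCR and capillary electrophoresis, above DMSO baseline.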

The target in assay [8] is Hepatocyte nuclear factor 4-alpha (Homo sapiens) (UniProt P41235). Nature of the assay: ATG_HNF4a_TRANS: Attagene TRANS-FACTORIAL HepG2 Assay for human Hepatocyte Nuclear Factor 4 alpha (HNF4a) (AID 2282982). The following applies: HepG2 HNF4a transactivation reporter, mRNA readout. Put shortly:
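Using HepG2 liver cells transfected with GAL4-UAS reporter units, chemical-induced mRNA increases were assessed after 24 hours. Fluorescent RT-PCR fragments were separated by capillary electrophoresis and compared with DMSO negative controls.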

For assay [9], the target named is Nuclear receptor subfamily 4 group A member 2 (Homo sapiens) (UniProt P43354). The experiment in a line: ATG_NURR1_TRANS: Attagene TRANS-FACTORIAL HepG2 Assay for human Nuclear Receptor Related Protein 1 (NURR1) (AID 2282985). The following applies: HepG2 Attagene TRANS reporter, mRNA readout. In a few lines:
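Chimeric NR-Gal4 proteins were expressed in human HepG2 cells bearing GAL4-UAS reporter units, and induced reporter mRNA was quantified 24 h post-dosing by RT-PCR and capillary electrophoresis.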

Assay [10] concerns the target Estrogen-related receptor gamma (Homo sapiens) (UniProt P62508). Nature of the assay: ATG_ERRg_TRANS: Attagene TRANS-FACTORIAL HepG2 Assay for human Estrogen-Related Receptor gamma (ERRg) (AID 2282977).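 Further: hits increase reporter signal over DMSO so potencies reflect activators.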 The following applies: HepG2 Attagene TRANS reporter, ERRg transactivation. In a few lines:
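Readout: fluorescent reporter-mRNA fragments resolved by capillary electrophoresis after RT-PCR and HpaI cut. Cells: transiently transfected HepG2 carrying GAL4-UAS reporters driven by exogenous NR-Gal4 chimeras, dosed 24 h. Activity fitted upward relative to DMSO baseline.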

Sequence of Transcriptional activator Myb (Homo sapiens) (P10242 whole entry, looked up): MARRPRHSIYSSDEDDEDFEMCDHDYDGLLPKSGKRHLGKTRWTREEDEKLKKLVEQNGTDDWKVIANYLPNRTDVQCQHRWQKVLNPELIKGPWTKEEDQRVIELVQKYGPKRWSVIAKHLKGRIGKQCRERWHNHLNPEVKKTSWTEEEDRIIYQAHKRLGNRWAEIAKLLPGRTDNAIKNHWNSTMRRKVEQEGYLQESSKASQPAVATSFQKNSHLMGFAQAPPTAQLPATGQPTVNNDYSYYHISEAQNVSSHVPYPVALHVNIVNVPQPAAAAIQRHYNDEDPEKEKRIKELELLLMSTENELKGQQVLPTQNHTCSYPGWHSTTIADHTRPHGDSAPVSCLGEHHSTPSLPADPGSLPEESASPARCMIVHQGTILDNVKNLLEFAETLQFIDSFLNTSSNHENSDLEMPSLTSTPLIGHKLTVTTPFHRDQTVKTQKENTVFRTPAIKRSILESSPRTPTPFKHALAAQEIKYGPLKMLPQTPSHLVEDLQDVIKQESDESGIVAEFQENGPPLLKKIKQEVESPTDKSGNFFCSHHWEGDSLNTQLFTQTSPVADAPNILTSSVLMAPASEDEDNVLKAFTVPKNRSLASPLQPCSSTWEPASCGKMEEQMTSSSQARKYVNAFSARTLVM
Sequence of Nuclear receptor subfamily 4 group A member 2 (Homo sapiens) (P43354 whole entry, looked up, the tested form may be a part): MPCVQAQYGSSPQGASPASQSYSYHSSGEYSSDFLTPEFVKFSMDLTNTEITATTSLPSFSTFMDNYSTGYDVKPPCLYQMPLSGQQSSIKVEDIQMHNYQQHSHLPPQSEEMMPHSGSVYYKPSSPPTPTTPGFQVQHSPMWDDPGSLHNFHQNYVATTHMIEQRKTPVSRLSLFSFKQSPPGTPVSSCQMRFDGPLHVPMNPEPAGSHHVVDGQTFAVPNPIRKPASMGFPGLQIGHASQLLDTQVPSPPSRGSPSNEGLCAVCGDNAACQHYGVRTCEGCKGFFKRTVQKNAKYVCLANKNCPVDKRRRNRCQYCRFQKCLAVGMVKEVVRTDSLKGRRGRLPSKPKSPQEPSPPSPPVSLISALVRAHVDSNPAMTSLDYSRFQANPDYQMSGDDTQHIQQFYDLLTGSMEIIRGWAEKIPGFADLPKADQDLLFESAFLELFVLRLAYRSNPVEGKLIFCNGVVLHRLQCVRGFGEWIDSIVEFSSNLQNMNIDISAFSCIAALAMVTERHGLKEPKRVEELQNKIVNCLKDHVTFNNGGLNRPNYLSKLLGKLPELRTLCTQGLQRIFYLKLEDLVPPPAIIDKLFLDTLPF
Sequence of Nuclear respiratory factor 1 (Homo sapiens) (Q16656 whole entry, looked up): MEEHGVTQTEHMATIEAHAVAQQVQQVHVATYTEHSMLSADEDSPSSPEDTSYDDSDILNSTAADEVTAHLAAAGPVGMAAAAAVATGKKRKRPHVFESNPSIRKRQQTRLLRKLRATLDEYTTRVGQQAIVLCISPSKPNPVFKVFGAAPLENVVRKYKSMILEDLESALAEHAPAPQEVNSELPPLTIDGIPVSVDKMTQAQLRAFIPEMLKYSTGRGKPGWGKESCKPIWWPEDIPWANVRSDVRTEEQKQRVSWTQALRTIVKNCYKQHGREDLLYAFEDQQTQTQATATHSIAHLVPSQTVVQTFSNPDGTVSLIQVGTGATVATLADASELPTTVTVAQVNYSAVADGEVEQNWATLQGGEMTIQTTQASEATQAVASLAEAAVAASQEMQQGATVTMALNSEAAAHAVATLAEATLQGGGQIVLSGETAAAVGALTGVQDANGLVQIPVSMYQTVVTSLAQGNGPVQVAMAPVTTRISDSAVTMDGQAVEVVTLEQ
Sequence of Estrogen-related receptor gamma (Homo sapiens) (P62508 whole entry, looked up, the tested form may be a part): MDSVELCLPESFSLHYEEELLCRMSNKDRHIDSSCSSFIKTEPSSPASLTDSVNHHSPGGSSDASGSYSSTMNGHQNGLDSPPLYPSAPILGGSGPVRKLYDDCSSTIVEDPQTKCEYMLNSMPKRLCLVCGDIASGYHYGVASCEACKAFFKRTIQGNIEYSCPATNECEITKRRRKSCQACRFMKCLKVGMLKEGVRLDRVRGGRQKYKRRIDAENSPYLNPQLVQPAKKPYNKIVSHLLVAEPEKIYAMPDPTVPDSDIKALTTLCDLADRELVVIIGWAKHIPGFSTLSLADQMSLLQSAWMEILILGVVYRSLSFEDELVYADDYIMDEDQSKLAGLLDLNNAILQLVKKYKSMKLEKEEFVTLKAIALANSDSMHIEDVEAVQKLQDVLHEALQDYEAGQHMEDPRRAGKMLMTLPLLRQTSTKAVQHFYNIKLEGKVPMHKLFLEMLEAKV
Sequence of Hepatocyte nuclear factor 4-alpha (Homo sapiens) (P41235 whole entry, looked up, the tested form may be a part): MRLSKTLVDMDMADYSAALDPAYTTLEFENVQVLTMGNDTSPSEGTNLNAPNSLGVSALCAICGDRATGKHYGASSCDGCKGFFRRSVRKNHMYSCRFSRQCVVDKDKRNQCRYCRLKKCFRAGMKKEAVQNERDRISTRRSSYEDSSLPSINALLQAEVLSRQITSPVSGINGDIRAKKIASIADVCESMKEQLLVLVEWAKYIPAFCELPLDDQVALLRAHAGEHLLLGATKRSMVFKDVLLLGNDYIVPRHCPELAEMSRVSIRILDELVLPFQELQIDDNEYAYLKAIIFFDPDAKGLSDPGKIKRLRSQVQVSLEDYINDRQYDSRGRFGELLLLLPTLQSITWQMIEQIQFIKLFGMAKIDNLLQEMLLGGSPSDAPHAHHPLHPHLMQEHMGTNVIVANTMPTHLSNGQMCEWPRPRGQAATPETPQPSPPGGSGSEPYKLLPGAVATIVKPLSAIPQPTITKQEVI
Sequence of Oxysterols receptor LXR-alpha (Homo sapiens) (Q13133 whole entry, looked up, the tested form may be a part): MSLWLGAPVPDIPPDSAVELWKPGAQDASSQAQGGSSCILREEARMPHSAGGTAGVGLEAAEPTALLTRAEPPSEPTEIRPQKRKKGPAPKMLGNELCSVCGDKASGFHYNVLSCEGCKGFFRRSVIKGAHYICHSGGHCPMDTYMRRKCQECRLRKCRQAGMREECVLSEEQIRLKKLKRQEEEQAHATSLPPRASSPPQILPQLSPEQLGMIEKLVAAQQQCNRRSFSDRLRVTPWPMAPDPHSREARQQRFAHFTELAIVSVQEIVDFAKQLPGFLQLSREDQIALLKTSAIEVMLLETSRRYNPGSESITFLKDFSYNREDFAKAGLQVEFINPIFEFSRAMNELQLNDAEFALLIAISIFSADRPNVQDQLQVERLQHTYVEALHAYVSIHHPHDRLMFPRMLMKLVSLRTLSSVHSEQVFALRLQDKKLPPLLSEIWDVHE
Sequence of Oxysterols receptor LXR-beta (Homo sapiens) (P55055 whole entry, looked up, the tested form may be a part): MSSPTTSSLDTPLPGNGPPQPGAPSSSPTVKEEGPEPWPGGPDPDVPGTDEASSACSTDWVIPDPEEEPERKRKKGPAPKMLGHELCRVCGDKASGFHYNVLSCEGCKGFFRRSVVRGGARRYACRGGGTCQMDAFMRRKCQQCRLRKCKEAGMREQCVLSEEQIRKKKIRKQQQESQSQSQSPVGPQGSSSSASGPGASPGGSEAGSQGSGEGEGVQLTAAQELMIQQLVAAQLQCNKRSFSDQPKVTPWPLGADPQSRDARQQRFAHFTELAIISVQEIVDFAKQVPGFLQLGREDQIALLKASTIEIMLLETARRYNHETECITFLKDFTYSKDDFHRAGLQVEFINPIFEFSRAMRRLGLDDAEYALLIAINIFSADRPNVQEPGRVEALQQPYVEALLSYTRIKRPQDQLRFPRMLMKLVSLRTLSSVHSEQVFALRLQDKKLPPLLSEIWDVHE

`CCOC(=O)C(O)(c1ccc(Cl)cc1)c1ccc(Cl)cc1`: the compound was classed as inactive in assay [1], in [2], in assay [3], in assay [4], in [5] and in [6].
Regarding `CCCN(CCC)N=O`, the call in assay [1], in assay [7], in [3], in [4], in assay [5] and in assay [6] was inactive.
Turning to `CCC(=O)O[C@H]1CC[C@H]2[C@@H]3CCC4=CC(=O)CC[C@]4(C)[C@H]3CC[C@]12C`, the outcome in assay [1], in [2], in assay [7], in assay [8], in assay [3] and in assay [4] was inactive. In addition, the call in assay [9], in [5] and in [6] was inactive. The AC50 in [2] is 25.3 µM (active); in [7], 3.11 µM (active) and 25.7 µM (active); in assay [5] it was 164 µM (active); in assay [6], 122 µM (active).
For the compound `CC(C)C(=O)OCC(C)(C)C(OC(=O)C(C)C)C(C)C` (stereo unspecified), the compound was classed as inactive in [1], in assay [2], in assay [7], in [9], in assay [5] and in [6].
For the compound `c1cc2ccc3cccc4ccc(c1)c2c34`, the result in assay [1], in [7], in [8], in assay [3], in [4] and in [9] was inactive. Also, the result in assay [5] and in assay [6] was inactive.
Regarding `Cc1ccc(O)c(C)c1`, the call in assay [1], in assay [5] and in assay [6] was inactive.
Regarding `Clc1ccc(C(c2ccccc2Cl)C(Cl)(Cl)Cl)cc1` (stereo unspecified), the outcome in assay [1], in assay [10], in [2], in [7], in [3] and in assay [4] was inactive. Also, the compound was classed as inactive in [9], in assay [5] and in assay [6]. Besides, in [6], the concentration at half-maximal activity (AC50) was 120 µM (active).
As for `C[C@]12CCC(=O)C=C1CC[C@@H]1[C@@H]2CC[C@]2(C)C(=O)CC[C@@H]12`, the outcome in [1], in assay [10], in assay [2], in assay [7], in assay [8] and in assay [3] was inactive. The compound was called inactive in assay [4], in assay [9], in [5] and in assay [6].
As for `O=C(NC(=O)c1c(F)cccc1F)Nc1cc(Cl)c(OC(F)(F)C(F)F)c(Cl)c1`, the compound was classed as inactive in assay [1], in assay [2], in assay [3], in assay [5] and in assay [6].
In the case of `N#Cc1ccc(N(CC(N)=O)CC(F)(F)F)cc1C(F)(F)F`, the compound was classed as inactive in [1], in assay [2], in [5] and in assay [6].
Take `CCCCCCOC(=O)c1ccccc1C(=O)OCCCCCC`: the outcome in [1], in assay [3], in assay [9], in assay [5] and in assay [6] was inactive.
With `Cc1cc2c3c(c1)C(c1ccccc1)=N[C@@H](NC(=O)c1ccncc1)C(=O)N3CC2`, the result in assay [1], in assay [4], in [9], in [5] and in assay [6] was inactive.
As to `CN(C)CCO`, the result in [1], in assay [10], in assay [7], in [8], in assay [3] and in [4] was inactive. For the same compound, the result in assay [9], in assay [5] and in assay [6] was inactive.
Consider `Clc1ccc(Cl)cc1`, for which the outcome in assay [1], in assay [2], in assay [7], in [8], in assay [3] and in assay [4] was inactive. Besides, the call in assay [9], in assay [5] and in [6] was inactive.
`CCC(C)(c1ccc(O)cc1)c1ccc(O)cc1`: the compound was called inactive in [10], in assay [2], in assay [7], in assay [8], in [3] and in assay [4]. For the same compound, the compound was called inactive in [9], in assay [5] and in [6].
`O=C(NC(=O)c1cc(F)c(F)cc1Cl)Nc1cc(F)ccc1N1CCC(C(=O)O)CC1`: the outcome in [1], in [7], in assay [8], in assay [9], in assay [5] and in [6] was inactive.
Take `Sc1ccccc1`: the compound was called inactive in [1], in [7], in assay [3], in [4], in assay [9] and in assay [5]. Further, the result in [6] was inactive.
For the compound `O=C(O)C(F)(F)C(F)(F)C(F)(F)C(F)(F)C(F)(F)C(F)(F)C(F)(F)C(F)(F)C(F)(F)F`, the outcome in assay [1], in assay [10], in assay [2], in [7], in assay [8] and in assay [3] was inactive. For the same compound, the outcome in [4], in [9], in [5] and in [6] was inactive. The AC50 in assay [9] is 12.9 µM (active).
`c1ccc(-c2ccccc2)cc1`: the call in [1], in assay [4], in assay [9], in assay [5] and in assay [6] was inactive.
As for `Cc1cccc(C)c1N`, the compound was classed as inactive in [1], in [8], in assay [3], in assay [5] and in assay [6].
Turning to `O=S(=O)(O)C(F)(F)C(F)(F)C(F)(F)C(F)(F)F`, the call in assay [1], in assay [10], in assay [2], in assay [7], in [8] and in assay [3] was inactive. Moreover, the compound was called inactive in [4], in assay [9], in [5] and in [6].
Take `C[C@]12CCC(=O)C=C1CC[C@@H]1[C@@H]2CC[C@@]2(C)[C@H]1CC[C@]2(C)O`: the compound was classed as inactive in assay [1], in assay [2], in assay [7], in [8], in assay [3] and in assay [4]. In addition, the result in [9], in [5] and in assay [6] was inactive. Moreover, in [6], the AC50 is 21.6 µM (active).
Take `Clc1ccc(C(Cl)(Cl)Cl)cc1`: the result in assay [1], in assay [7], in [3], in assay [4], in assay [5] and in [6] was inactive.
In the case of `O=S(=O)(O)C(F)(F)C(F)(F)C(F)(F)C(F)(F)C(F)(F)C(F)(F)F`, the compound was classed as inactive in assay [1], in assay [2], in assay [7], in assay [3], in assay [4] and in assay [9]. Moreover, the call in [5] and in assay [6] was inactive.
Turning to `CC1=C2C[C@H]3[C@@H](CC=C4C[C@@H](O)CC[C@@]43C)[C@@H]2CC[C@]12O[C@@H]1C[C@H](C)CN[C@H]1[C@H]2C`, the compound was called inactive in [1], in [3], in assay [4], in [5] and in [6].

As a reminder, the AC50 is the midpoint of the concentration-response curve, whichever way the signal moves.
